Drawing on PubChem BioAssay (NCATS), this text covers Potency for 40 compounds.

Molecules are shown by their SMILES. Results filed as inconclusive are left out. A call without a number means that no potency is given here. Calls of active or inactive are those of the source. Calls come from the whole dose curve; as a rule, active = well fitted cell-killing curve with a large enough effect; inconclusive = small, poorly fitted or top-dose-only effect, or effect the other way; inactive = flat fitted curve, though single readings scatter.

In the first assay the test system is JEG-3. In words: Primary qHTS to identify gynecologic anti-cancer compounds using libraries of approved drugs and bioactive compounds (AID 1345084). Note: nearly all actives have a fitted effect of over 55% in size. The following applies: Gynecologic cancer cell panel viability, ATPlite luminescence, 48 h; series mostly up to 57.5 µM. The procedure, abridged: (§1)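 Measured: luminescence after ATPlite addition (15 min, RT). Exposure: 48 h, 37 C, 5% CO2.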
(In general: qHTS replaces the single test concentration by a dilution series.)
For the compound `CC(C)=C[C@@H]1[C@@H](C(=O)OCc2coc(Cc3ccccc3)c2)C1(C)C`, the Potency result is “inactive”.
The same measure, in the same setting: next, `CCN(CC)C(C)C(=O)c1ccccc1` (stereo not given): “inactive”; `Nc1ccc(Cl)cc1C(=O)c1ccccc1F`: “inactive”.
Still for that read-out and setting: next, `COc1ccc(C(=O)N2CCCC2=O)cc1`: “inactive”; `CC(C)C(Br)C(=O)NC(N)=O` (stereo not given): “inactive”; `C#C[C@]1(O)CC[C@H]2[C@@H]3CCC4=CC(=O)CCC4=C3C=C[C@@]21CC`: “inactive”.
With `CC(CC(C(N)=O)(c1ccccc1)c1ccccc1)N(C)C` (stereo not given), the Potency result was “inactive”.
In the case of `C#C[C@]1(O)C=C[C@H]2[C@@H]3CCC4=CC(=O)CC[C@@H]4[C@H]3CC[C@@]21CC`, the Potency entry was “inactive”.
On the same count and under the same terms, the value for `C[C@@H]1CC[C@H]2[C@@H](C)C(=O)O[C@@H]3O[C@@]4(C)CC[C@@H]1[C@]32OO4` was “inactive”.
The same measure, in the same setting: the value for `CNC(C)Cc1ccccc1OC` (stereo not given) was “inactive”; that for `CC(Cc1ccccc1)NCc1ccccc1Cl` (stereo not given) was “inactive”.
Still for that read-out and setting: the value for `Nc1ccccc1C(=O)OCC(O)CO` (stereo not given) was “inactive”.
Consider `CC(C)NCC(O)c1ccc(N)c(C#N)c1` (stereo not given), for which the Potency entry was “inactive”.
The same measure, in the same setting: the value for `Sc1ccccc1Cl` was “inactive”.
The same measure, in the same setting: the value for `CCN(CC)CCOC(=O)C(C)(c1ccccc1)c1ccccc1` was “inactive”.
Same read-out and setting: next, `COc1ccc2[nH]cc(CCN(C(C)C)C(C)C)c2c1`: “inactive”; `COc1cc(CC#N)cc(OC)c1OC`: “inactive”; `O=C(CBr)Nc1ccc(Cl)cc1C(=O)c1ccccc1F`: “inactive”.
Consider `COP(=S)(OC)Oc1ccc(S(N)(=O)=O)cc1`, for which the Potency entry was “inactive”.
Still for that read-out and setting: the value for `C[N+](C)(C)CCOC(=O)C(O)(c1ccccc1)c1ccccc1` was “inactive”.
Same read-out and setting: next, `ClCCCN1CCN(c2cccc(Cl)c2)CC1`: “inactive”; `CCc1ccc(C2CCNCC2)cc1`: “inactive”.
Still for that read-out and setting: the value for `CCC1(c2ccccc2)CCC(=O)NC1=O` (stereo not given) was “inactive”; that for `CN(C)C(=O)Oc1cc(OC(=O)N(C)C)cc(C(O)CNC(C)(C)C)c1` (stereo not given) was “inactive”; that for `Oc1ccc([C@H]2CNCc3c2ccc(O)c3O)cc1O` was “inactive”.
In the case of `CCOC(=O)C(c1c(O)c2ccccc2oc1=O)c1c(O)c2ccccc2oc1=O`, the Potency entry is “inactive”.
As for `ClCc1cccc(Cl)c1`, the Potency entry is “inactive”.
In the case of `OC(c1ccccc1)(c1ccccc1)C1CCNCC1`, the Potency result was “inactive”.
Same read-out and setting: the value for `CCOC(=O)C1(c2ccccc2)CCN(CCc2ccc(N)cc2)CC1` was “inactive”; that for `CCOC(=O)NC(O)C(Cl)(Cl)Cl` (stereo not given) was “inactive”.
Regarding `C[C@H]1CNCCc2ccc(Cl)cc21`, the Potency entry was “inactive”.
Still for that read-out and setting: next, `COP(=O)(OC)OC=C(Cl)Cl`: “inactive”; `CC(C)(C)OC(=O)c1ncn2c1[C@@H]1CCCN1C(=O)c1c(Br)cccc1-2`: “inactive”.
Regarding `NC(=O)OCCCc1ccccc1`, the Potency result was “inactive”.
Same read-out and setting: the value for `C[C@]12CC[C@H](O)CC1=CC[C@@H]1[C@@H]2CC[C@]2(C)C(=O)CC[C@@H]12` was “inactive”.
On to `OC(O)C(Cl)(Cl)Cl`, for which the Potency entry was “inactive”.
With `CCCCC1C(=O)NC(=O)N(C2CCCCC2)C1=O` (stereo not given), the Potency result was “inactive”.
Still for that read-out and setting: next, `CN1C[C@@H](NS(=O)(=O)N(C)C)C[C@@H]2c3cccc4c3c(cn4C)C[C@H]21`: “inactive”; `CC(Cc1ccccc1)NCCCCl` (stereo not given): “inactive”; `C[C@]12CC[C@H]3[C@@H](CCC4=CC(=O)CC[C@@H]43)[C@@H]1CC[C@@H]2O`: “inactive”.

Another assay concerns OV90. Described as above. The following applies: Gynecologic cancer cell panel viability, ATPlite luminescence, 48 h; series mostly up to 57.5 µM. The procedure, abridged:
as §1
For orientation: In ATP-based viability assays light output follows the ATP content of the culture.
Consider `CC(C)=C[C@@H]1[C@@H](C(=O)OCc2coc(Cc3ccccc3)c2)C1(C)C`, for which the Potency entry was “inactive”.
The same measure, in the same setting: the value for `CCN(CC)C(C)C(=O)c1ccccc1` (stereo not given) was “inactive”.
In the case of `Nc1ccc(Cl)cc1C(=O)c1ccccc1F`, the Potency result was “inactive”.
Still for that read-out and setting: next, `COc1ccc(C(=O)N2CCCC2=O)cc1`: “inactive”; `CC(C)C(Br)C(=O)NC(N)=O` (stereo not given): “inactive”; `C#C[C@]1(O)CC[C@H]2[C@@H]3CCC4=CC(=O)CCC4=C3C=C[C@@]21CC`: “inactive”.
The same measure, in the same setting: the value for `CC(CC(C(N)=O)(c1ccccc1)c1ccccc1)N(C)C` (stereo not given) was “inactive”; that for `C#C[C@]1(O)C=C[C@H]2[C@@H]3CCC4=CC(=O)CC[C@@H]4[C@H]3CC[C@@]21CC` was “inactive”; that for `C[C@@H]1CC[C@H]2[C@@H](C)C(=O)O[C@@H]3O[C@@]4(C)CC[C@@H]1[C@]32OO4` was “inactive”.
Consider `CNC(C)Cc1ccccc1OC` (stereo not given), for which the Potency entry was “inactive”.
For the compound `CC(Cc1ccccc1)NCc1ccccc1Cl` (stereo not given), the Potency entry is “inactive”.
On to `Nc1ccccc1C(=O)OCC(O)CO` (stereo not given), for which the Potency result is “inactive”.
The same measure, in the same setting: next, `CC(C)NCC(O)c1ccc(N)c(C#N)c1` (stereo not given): “inactive”.
On the same count and under the same terms, next, `Sc1ccccc1Cl`: “inactive”; `CCN(CC)CCOC(=O)C(C)(c1ccccc1)c1ccccc1`: “inactive”.
Same read-out and setting: the value for `COc1ccc2[nH]cc(CCN(C(C)C)C(C)C)c2c1` was “inactive”.
Regarding `COc1cc(CC#N)cc(OC)c1OC`, the Potency result was “inactive”.
As to `O=C(CBr)Nc1ccc(Cl)cc1C(=O)c1ccccc1F`, the Potency result was “inactive”.
On the same count and under the same terms, the value for `COP(=S)(OC)Oc1ccc(S(N)(=O)=O)cc1` was “inactive”; that for `C[N+](C)(C)CCOC(=O)C(O)(c1ccccc1)c1ccccc1` was “inactive”; that for `ClCCCN1CCN(c2cccc(Cl)c2)CC1` was “inactive”.
Still for that read-out and setting: the value for `CCc1ccc(C2CCNCC2)cc1` was “inactive”; that for `CCC1(c2ccccc2)CCC(=O)NC1=O` (stereo not given) was “inactive”; that for `CN(C)C(=O)Oc1cc(OC(=O)N(C)C)cc(C(O)CNC(C)(C)C)c1` (stereo not given) was “inactive”.
The same measure, in the same setting: the value for `Oc1ccc([C@H]2CNCc3c2ccc(O)c3O)cc1O` was “inactive”; that for `CCOC(=O)C(c1c(O)c2ccccc2oc1=O)c1c(O)c2ccccc2oc1=O` was “inactive”.
With `ClCc1cccc(Cl)c1`, the Potency result is “inactive”.
As to `OC(c1ccccc1)(c1ccccc1)C1CCNCC1`, the Potency entry is “inactive”.
Same read-out and setting: next, `CCOC(=O)C1(c2ccccc2)CCN(CCc2ccc(N)cc2)CC1`: “inactive”; `CCOC(=O)NC(O)C(Cl)(Cl)Cl` (stereo not given): “inactive”.
As to `C[C@H]1CNCCc2ccc(Cl)cc21`, the Potency entry was “inactive”.
Still for that read-out and setting: the value for `COP(=O)(OC)OC=C(Cl)Cl` was “inactive”.
Same read-out and setting: the value for `CC(C)(C)OC(=O)c1ncn2c1[C@@H]1CCCN1C(=O)c1c(Br)cccc1-2` was “inactive”; that for `NC(=O)OCCCc1ccccc1` was “inactive”; that for `C[C@]12CC[C@H](O)CC1=CC[C@@H]1[C@@H]2CC[C@]2(C)C(=O)CC[C@@H]12` was “inactive”.
As for `OC(O)C(Cl)(Cl)Cl`, the Potency entry is “inactive”.
Same read-out and setting: the value for `CCCCC1C(=O)NC(=O)N(C2CCCCC2)C1=O` (stereo not given) was “inactive”; that for `CN1C[C@@H](NS(=O)(=O)N(C)C)C[C@@H]2c3cccc4c3c(cn4C)C[C@H]21` was “inactive”.
The same measure, in the same setting: the value for `CC(Cc1ccccc1)NCCCCl` (stereo not given) was “inactive”; that for `C[C@]12CC[C@H]3[C@@H](CCC4=CC(=O)CC[C@@H]43)[C@@H]1CC[C@@H]2O` was “inactive”.
